Bioassay records as filed in PubChem BioAssay.
Compounds with a hit are over-represented: about 5.7% of the library has one in this group of screens.
A549 viability: Nrf2 qHTS screen for inhibitors: counterscreen for cytotoxicity | A549 ARE-Fluc cells, CellTiter-Fluor viability, 18-24 h | Potency, µM (series often up to 46 µM), usual class: inhibitors | actives 0.16% (n = 390,000)
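A549 ARE_Fluc cells in 5% FBS OPTI-MEM were exposed to compounds in concentration-response for 18-24 h at 37 deg C. Viability was read by CellTiter-Fluor fluorescence (Ex 405/Em 525) after 30 min, before the luciferase read.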
KB-V1 cytotox: qHTS assay for MDR1-selective chemotherapeutics: Primary screen using the drug-selected MDR subline cells KB-V1 | KB-V1 MDR cells viability, CellTiter-Glo, 72 h | Potency, µM (doses to about 46.1 µM), most hits filed as cytotoxic | actives 3.4% (n = 400,000); also: nearly all actives have a fitted effect of over 60% in size
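Cytotoxicity via CellTiter-Glo luminescence after 72 h compound exposure at 37 degrees C. Cells: drug-selected KB-V1 line, DMEM phenol-red free plus 10% FBS. Compounds tested at multiple concentrations; normalized data fitted to concentration-effect curves.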
PI4K2A inh: qHTS for small molecular inhibitors of PI4K2A. actives 0.13% (n = 420,000). purified PI4K2A, ADP-Glo luminescence, 1 h; active compounds read low. activity change, negative = inhibition, % at 76.9 µM. Phosphatidylinositol 4-kinase type 2-alpha (Homo sapiens), Q9BTU6; in the data active = activity change below about -50%; inconclusive = mostly about -30% to -49%
Target sequence (Q9BTU6 whole entry, looked up): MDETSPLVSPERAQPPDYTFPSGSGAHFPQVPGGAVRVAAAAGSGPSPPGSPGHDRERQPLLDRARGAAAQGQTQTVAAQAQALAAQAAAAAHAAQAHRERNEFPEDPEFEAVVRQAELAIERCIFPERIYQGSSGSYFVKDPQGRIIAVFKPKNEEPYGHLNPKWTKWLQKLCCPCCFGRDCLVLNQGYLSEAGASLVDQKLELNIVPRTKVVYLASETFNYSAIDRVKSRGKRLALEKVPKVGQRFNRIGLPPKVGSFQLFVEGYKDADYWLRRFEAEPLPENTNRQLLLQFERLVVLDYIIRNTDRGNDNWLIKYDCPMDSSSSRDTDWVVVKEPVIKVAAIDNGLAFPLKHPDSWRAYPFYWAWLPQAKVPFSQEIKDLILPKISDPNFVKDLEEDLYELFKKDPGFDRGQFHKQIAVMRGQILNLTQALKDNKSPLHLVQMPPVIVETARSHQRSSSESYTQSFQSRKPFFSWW
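ADP-Glo luminescence measured ADP generated by PI4K2A enzyme (4 ug/mL before mixing) with 1.2 mM PI substrate (pre-mix) and 300 microM ATP (pre-mix). Tris pH7.5 buffer with MgCl2, Triton X-100; 1 h reaction at ambient temperature.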
Nrf2 block: Nrf2 qHTS screen for inhibitors; A549 ARE-Fluc reporter, luciferase luminescence, 18-24 h; Potency, µM (titrated, usually from 46 µM), actives largely listed as inhibitors; actives 2.1% (n = 360,000); AID 504444, 2011; also: nearly all actives have a fitted effect of over 60% in size
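A549 ARE_Fluc cells (5000/well, 5% FBS OPTI-MEM) pre-incubated 2 h, then treated with compounds 18-24 h at 37C/5% CO2 in concentration-response. CellTiter-Fluor viability read first; BugLite luciferase luminescence after 15 min at room temperature gives Nrf2 activity.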
KB-3-1 cytotox: qHTS assay for MDR1-selective chemotherapeutics: Primary screen using the parental adenocarcinoma cell KB-3-1; KB-3-1 viability, CellTiter-Glo ATP luminescence, 72 h; Potency, µM (top dose mostly 46.1 µM), actives largely listed as cytotoxic; actives 1.4% (n = 400,000); also: nearly all actives have a fitted effect of over 60% in size
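Using CellTiter-Glo luminescence, growth of non-resistant KB-3-1 adenocarcinoma cells is assessed 72 h after pin-tool compound addition at 37 °C. Normalized responses across the concentration series yield fitted curves.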
Giardia killer: Small Molecules that selectively kill Giardia lamblia: qHTS; Giardia lamblia trophozoite viability; activity change, % at 7.66 µM, hits read low; actives 0.15% (n = 340,000); in the data active = activity change below about -80%; inconclusive = between about -30% and that limit;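 also: parasites exposed to compound for two days anaerobically before the ATP read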
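Luminescent ATP signal served as the viability read-out, measured 15-30 min after adding ATP detection reagent to trophozoites that had been incubated with compounds for 48 hrs at 37 deg C anaerobically at 100 cells/well.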
Numbers stand for hits; - = inactive; ? = inconclusive; . = no result shown. Unless noted, calls follow the shape of the dose curve; as a rule, active = well fitted curve in the direction sought with a large enough effect; inconclusive = small, poorly fitted or top-dose-only effect, or another doubt; inactive = no such curve, though single readings can be large; an effect the other way counts as inactive or inconclusive.

SMILES	A549 viability	KB-V1 cytotox	PI4K2A inh	Nrf2 block	KB-3-1 cytotox	Giardia killer
COc1ccc(C(=O)O/N=C(\C)c2ccccc2)cc1	-	-	-95	-	-	-
CSc1nc(-c2ccc(C)cc2)nc(C(Cl)Cl)n1	?	18µM	-	-	7.3µM	-
CCOc1ccc(CNC(=O)c2cc3c(=O)n(Cc4cccs4)ccc3nc2C)cc1	-	.	-	?	.	.
O=C1c2ccccc2C(=O)N1c1cccc(Cl)c1	-	.	.	-	.	.
C[C@H]1[C@H](NC(=O)/C(=N/OC(C)(C)C(=O)O)c2csc(N)n2)C(=O)N1S(=O)(=O)O (stereo in doubt)	.	.	-	.	.	.
CCOCC(=O)Nc1ccc2c(c1)OCCO2	-	-	-	-	-	-
Cc1c(C(=O)Nc2nccs2)oc2ccc(Br)cc12	?	8.2µM	-	?	5.8µM	-
O=C(CSc1ccc(Cl)cc1)N1CCN(c2ccc([N+](=O)[O-])cc2Cl)CC1	-	16µM	-	?	?	-
COc1ccc2cc(C3CC(c4cccs4)=NN3C(C)=O)c(Cl)nc2c1 (stereo not given)	-	-	-	-	-	-
Cc1sc2ncnc(SCC(=O)c3cccs3)c2c1C	-	16µM	-	?	?	-
COc1cccc(CNC(=S)OC2CCC23CCC(c2ccccc2)CC3)c1 (stereo not given)	.	.	-	.	.	.
O=C(Nc1ccc(-c2nnc3n2CCCCC3)cc1)c1ccco1	-	?	-	-	-	-
COc1cccc(CNC(=O)C2CCC(CNS(=O)(=O)c3cccc4cccnc34)CC2)c1OC (stereo not given)	.	.	-	.	.	.
CC1(C)CC[C@]2(C(=O)O)CC[C@]3(C)C(=CC[C@@H]4[C@@]5(C)CC[C@H](O[C@@H]6O[C@H](C(=O)O)[C@@H](O)[C@H](O[C@@H]7OC[C@H](O)[C@H](O)[C@H]7O)[C@H]6O)C(C)(C)[C@@H]5CC[C@]43C)[C@@H]2C1	?	-	-	21µM	-	-
COc1cc2c(cc1OC)CN(c1ccc(-c3ccccc3OC)nn1)CC2	-	?	-	18µM	-	-
COc1ccc2nc(NC(=O)CSc3nccc(C)n3)sc2c1	-	23.1µM	-	-	-	-
CCc1ccc(S(=O)(=O)c2nnn3c2nc(NCCc2ccccc2)c2sccc23)cc1	-	.	-	-	.	.
O=C(CSCC(=O)Nc1nc(-c2ccc3c(c2)OCO3)cs1)Nc1nccs1	-	?	-	20.6µM	?	-
CC(=O)Nc1ccc(S(=O)(=O)Nc2ccc3nc(C)sc3c2)cc1	-	-	-	16µM	-	-
COc1ccc(CNS(=O)(=O)c2ccc(Br)s2)cc1	-	-	-	-	-	-
CCCC(=O)NC(c1ccccc1)c1c(O)ccc2ccccc12 (stereo not given)	?	-	-	?	-	-
COc1cccc2oc3ccc(C#Cc4ccccn4)cc3c(=O)c12	-	?	-	?	?	-
CN(C)c1ccc(/C=C/c2cccc[n+]2[O-])cc1	-	-	-	-	-	-
CN1/C(=C\C(=O)c2cncc(Br)c2)C(C)(C)c2ccccc21	-	?	-	23.1µM	?	-
COc1ccc(C(=O)NCC(c2ccc3c(c2)OCO3)N2CCOCC2)cc1OC (stereo not given)	-	-	-	.	-	.
SMILES	A549 viability	KB-V1 cytotox	PI4K2A inh	Nrf2 block	KB-3-1 cytotox	Giardia killer
COc1ccccc1C1NC(c2ccc3c(c2)OCO3)=CC(c2ccccc2O)N1 (stereo not given)	-	-	.	-	-	-
Cc1cccc(OCCSc2nncn2C)c1	-	-	-	?	-	-
COc1ccc(Nc2nc(N)nc(CSC(=S)N3CCOCC3)n2)cc1	-	-	-	?	-	-
COc1cc2ccccc2cc1C(=O)N/N=C/c1cccs1	.	9.2µM	-	.	2.3µM	.
Cc1ccc(-c2cn(S(=O)(=O)c3ccc(C)cc3)nc2N)cc1	-	13µM	-	.	-	-
O=[N+]([O-])C(/C=C(/Cl)[N+](=O)[O-])=C(N1CCCCC1)N1CCCCC1	?	-	-	-	-	-93.7
CCn1c(C(=O)N2CCC(C(=O)N3CCN(c4cc(C)ccc4C)CC3)CC2)cc2sccc21	-	-	-	?	-	.
